Test results published in the supplement of paper PMC3545927.
The list shows a part of the results. The hit rate among all sequences tested is not known here.

Biological target: furin, P09958
Assay: furin cleavage Z-score vs untreated control; higher = more cleavage, active = 3.5 or more, inactive = 1 or less, 8 variable residues between constant flanks
Method in brief: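 Sequencing of released DNA, tagged with adapters by PCR, gave read counts used as abundance. That DNA was freed when purified furin cut N-terminally bead-bound 8-mer peptides fused to a cDNA oligonucleotide, in 0.01 ml reactions at 1:10 enzyme:substrate in 50 mM HEPES pH 7.5 with CaCl2 and NaCl, lasting 7.5, 15 or 30 min. The cleavage Z-score was the lowess-adjusted log count versus furin-free reactions, scaled by median absolute deviation.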

Chain of furin, P09958 (P09958 whole entry): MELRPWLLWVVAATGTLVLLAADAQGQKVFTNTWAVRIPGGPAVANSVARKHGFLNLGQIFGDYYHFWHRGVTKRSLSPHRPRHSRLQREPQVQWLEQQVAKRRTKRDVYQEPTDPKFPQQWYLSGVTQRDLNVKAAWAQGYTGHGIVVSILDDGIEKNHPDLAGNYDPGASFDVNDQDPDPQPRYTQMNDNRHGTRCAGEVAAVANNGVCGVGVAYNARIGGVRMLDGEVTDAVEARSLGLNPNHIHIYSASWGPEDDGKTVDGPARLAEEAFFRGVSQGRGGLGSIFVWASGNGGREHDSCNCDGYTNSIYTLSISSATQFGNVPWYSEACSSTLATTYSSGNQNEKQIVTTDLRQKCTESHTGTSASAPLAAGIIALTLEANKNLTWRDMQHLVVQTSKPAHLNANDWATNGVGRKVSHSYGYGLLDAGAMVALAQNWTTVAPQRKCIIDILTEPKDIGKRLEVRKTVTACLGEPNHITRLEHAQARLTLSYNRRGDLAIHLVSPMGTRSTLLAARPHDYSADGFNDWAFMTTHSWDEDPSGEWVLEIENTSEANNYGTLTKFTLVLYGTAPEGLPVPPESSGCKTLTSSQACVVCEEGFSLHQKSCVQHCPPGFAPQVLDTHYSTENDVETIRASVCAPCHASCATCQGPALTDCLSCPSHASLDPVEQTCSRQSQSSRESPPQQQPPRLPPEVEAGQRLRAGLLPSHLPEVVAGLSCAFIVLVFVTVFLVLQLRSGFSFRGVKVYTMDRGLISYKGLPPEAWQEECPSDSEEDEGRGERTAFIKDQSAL

Sequence | furin cleavage Z-score (7.5 min) | furin cleavage Z-score (15 min) | furin cleavage Z-score (30 min)
CARRRREYWQAGNASASA [FS-2077] | 1.57 | 2.17 | 5.41 (active)
CARRRRNVHDAGNASASA [FS-2375] | 4.94 (active) | 5.47 (active) | 4.66 (active)
CARACRLVHDAGNASASA [FS-2127] | -0.975 (inactive) | -0.538 (inactive) | -0.874 (inactive)
CARRRRLLQQAGNASASA [FS-3167] | -0.397 (inactive) | -0.514 (inactive) | -0.168 (inactive)
CARRRRFSRTAGNASASA [FS-1482] | 12.1 (active) | 11.9 (active) | 9.62 (active)
CARRRREAPKAGNASASA [FS-2452] | 10.9 (active) | 12.3 (active) | 8.72 (active)
CAVYEAADAIAGNASASA [HC267] | -0.0143 (inactive) | -0.395 (inactive) | -0.118 (inactive)
CATPMGFSYDAGNASASA [HC1477] | -1.01 (inactive) | -0.454 (inactive) | -1.57 (inactive)
CARRRRFERAAGNASASA [FS-1566] | 10.7 (active) | 10.7 (active) | 8.07 (active)
CARRRREGGAAGNASASA [FS-2373] | -0.0204 (inactive) | 0.649 (inactive) | 0.0983 (inactive)
CASSVRPAREAGNASASA [FS-197] | 5.98 (active) | 7.51 (active) | 5.17 (active)
CAHPLRPAREAGNASASA [FS-1210] | 5.83 (active) | 7.36 (active) | 6.09 (active)
CAVVCCSASYAGNASASA [HC2043] | 0.0516 (inactive) | 0.0797 (inactive) | 0.0526 (inactive)
CAGLGKVLIDAGNASASA [HC1082] | -0.199 (inactive) | -0.846 (inactive) | -0.271 (inactive)
CALEKRSVGCAGNASASA [FS-2391] | -0.325 (inactive) | -2.06 (inactive) | -0.0695 (inactive)
CANPARVCRDAGNASASA [FS-278] | 6.13 (active) | 5.66 (active) | 4.1 (active)
CAELGRPARDAGNASASA [FS-926] | 0.0348 (inactive) | -0.0349 (inactive) | -0.833 (inactive)
CAGLRDLAVAAGNASASA [HC642] | 1.12 | -0.299 (inactive) | -1.6 (inactive)
CANPARDDRSAGNASASA [FS-946] | 1.25 | 0.0847 (inactive) | -1.86 (inactive)
CAMSARRARDAGNASASA [FS-463] | 9.65 (active) | 10.9 (active) | 7.88 (active)
CAGLRRQKRDAGNASASA [FS-1000] | 12.6 (active) | 12.8 (active) | 9.7 (active)
CALEKRQKRDAGNASASA [FS-1639] | 14.8 (active) | 13.5 (active) | 11.4 (active)

Sequence | furin cleavage Z-score (7.5 min) | furin cleavage Z-score (15 min) | furin cleavage Z-score (30 min)
CATTPCSGWWAGNASASA [HC1908] | -0.371 (inactive) | -1.44 (inactive) | 0.0983 (inactive)
CAMEECSQHGAGNASASA [HC1776] | -0.484 (inactive) | 0.542 (inactive) | -0.44 (inactive)
CAEVPCHSPSAGNASASA [HC2377] | -0.25 (inactive) | -0.38 (inactive) | 1.09
CAEVFCHRPSAGNASASA [HC2347] | -0.391 (inactive) | -1 (inactive) | 0.51 (inactive)
CAHWSVTKRDAGNASASA [FS-336] | 0.168 (inactive) | 0.304 (inactive) | 0.862 (inactive)
CAILRRHKRDAGNASASA [FS-1214] | 10.7 (active) | 10.2 (active) | 7.94 (active)
CAQHSVRKRDAGNASASA [FS-1150] | 11.7 (active) | 12.2 (active) | 10.4 (active)
CAHLQRQKRDAGNASASA [FS-440] | 6.68 (active) | 7.1 (active) | 5.53 (active)
CAPKRRQKRDAGNASASA [FS-1048] | 13.5 (active) | 14.7 (active) | 10 (active)
CAILRRHVGPAGNASASA [HC1111] | 0.0974 (inactive) | -0.838 (inactive) | 0.671 (inactive)
CAVVCCSNSYAGNASASA [HC2061] | 0.77 (inactive) | -0.0199 (inactive) | 0.92 (inactive)
CALVPCHRPSAGNASASA [HC2305] | 0.746 (inactive) | 0.178 (inactive) | 0.32 (inactive)
CAEIVVCCSMAGNASASA [HC2124] | 0.157 (inactive) | -0.897 (inactive) | 0.583 (inactive)
CAQCCDLDPQAGNASASA [HC1491] | 0.144 (inactive) | 0.912 (inactive) | -0.252 (inactive)
CAMEECSQCLAGNASASA [HC1760] | -0.273 (inactive) | -0.494 (inactive) | 0.638 (inactive)
CAEVVFSTWVAGNASASA [HC126] | 1.73 | -1.1 (inactive) | -0.791 (inactive)
CATSSEPAPSAGNASASA [HC1344] | -0.191 (inactive) | -1.38 (inactive) | -0.0397 (inactive)
CATDSRTNRDAGNASASA [FS-1422] | -1.07 (inactive) | -0.239 (inactive) | 1.78
CAGLRRRKRDAGNASASA [FS-930] | 12.2 (active) | 10.2 (active) | 8.8 (active)
CAISPRQKRDAGNASASA [FS-542] | 12.4 (active) | 12.3 (active) | 9.21 (active)
CATHRRQKRDAGNASASA [FS-1092] | 3.98 (active) | 2.56 | 2.3
CATSSRNARNAGNASASA [FS-571] | 3.05 | 4.2 (active) | 5.2 (active)
